Source: PubChem
In the library only some 9.2% were active in any assay of this set; here they are far more common.
ELG1 genotoxic: genotoxicity induction in ELG1-luciferase HEK293T cells. HEK293T ELG1-luciferase reporter, luminescence, 16 h. Potency, µM (titrated, usually from 46 µM), for the others: at the top dose activity change, positive = activation, hits mostly activators. 1.3% of 330,000 active. AID 504466; further: % of control where 0% means no effect; nearly all actives have a fitted effect of over 60% in size
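HEK293T cells expressing luciferase-tagged ELG1 were exposed to compound or DMSO vehicle for 16 hr at 37 °C and 5% CO2. Luciferase activity was then measured with ONE-Glo after 30 min at room temperature.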
Rab9 prom act: Rab9 promoter activation. Huh7 Rab9 promoter-luciferase reporter, luminescence, 24 h. Potency, µM (titrated, usually from 9.22 µM), without a hit: at the top dose activation, negative = inhibition, actives largely listed as activators. 2.8% of 320,000 active. AID 485297; further: % of control where 0% means no effect; nearly all actives have a fitted effect of over 60% in size
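Huh7 cells stably carrying a Rab9 promoter-luciferase reporter, 1500 cells per well in OP-MEM I with 10% FBS, treated with compound 24 hours at 37C. Luciferase activity read by luminescence after 10 minutes with Amplite reagent.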
SMN2 splice up: increases expression of the SMN2 splice variant. HEK293 SMN2-luciferase splicing reporter, luminescence, 30-36 h. 2.8% of 210,000 active. Potency, µM (titrated, usually from 46.1 µM), for inactives: at the highest dose activity change, positive = activation, actives largely listed as activators; further: % of control where 0% means no effect; nearly all actives have a fitted effect of over 55% in size
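HEK293 cells carry an SMN2 minigene-luciferase reporter in which exon 7 inclusion puts luciferase in frame. Cells were seeded at 2000 cells/well, attached for 10-12 hours, then exposed to compounds for 30-36 hours at 37C before ONE-Glo luminescence.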
NPC1 promoter act: activators of NPC1 promoter; Potency, µM (titrated, usually from 9.22 µM), inactives show top-dose activation, usual class: activators; Huh7 NPC1 promoter luciferase reporter, 24 h; 2.4% of 320,000 active; further: % of control where 0% means no effect; nearly all actives have a fitted effect of over 60% in size
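Luminescence read-out of NPC1 promoter-driven luciferase in stably transfected Huh7 cells; compounds delivered in DMSO and left 24 h at 37C, 5% CO2, qHTS titration format.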
FLuc counter: firefly luciferase modulation, counter-screen for miR-21 project; P08659; purified FLuc, Km substrates, luminescence inhibition; Potency, µM (series often up to 57.5 µM), inactives show top-dose activity change, negative = inhibition, actives largely listed as inhibitors; 6.9% of 360,000 active; AID 588342;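 further: plate controls were vehicle for no effect and reference inhibitor for full effect; nearly all actives have a fitted effect of over 55% in size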
Target sequence (P08659 whole entry, looked up): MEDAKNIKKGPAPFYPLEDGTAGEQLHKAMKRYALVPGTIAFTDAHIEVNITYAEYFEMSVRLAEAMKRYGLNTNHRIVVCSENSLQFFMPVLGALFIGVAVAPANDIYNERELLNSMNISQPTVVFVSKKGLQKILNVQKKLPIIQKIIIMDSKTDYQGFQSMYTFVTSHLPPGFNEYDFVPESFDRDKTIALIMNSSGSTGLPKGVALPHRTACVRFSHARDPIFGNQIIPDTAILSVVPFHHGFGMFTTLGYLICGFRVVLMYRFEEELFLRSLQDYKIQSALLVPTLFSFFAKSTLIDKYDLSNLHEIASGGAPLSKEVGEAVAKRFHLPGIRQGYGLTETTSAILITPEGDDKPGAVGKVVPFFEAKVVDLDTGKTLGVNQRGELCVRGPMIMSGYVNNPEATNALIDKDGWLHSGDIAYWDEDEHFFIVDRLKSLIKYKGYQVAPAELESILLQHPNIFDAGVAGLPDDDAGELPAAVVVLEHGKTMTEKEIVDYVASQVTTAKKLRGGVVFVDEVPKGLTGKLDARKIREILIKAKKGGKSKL
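Purified P. pyralis luciferase, 10 nM final, with Km-level 10 uM D-luciferin and 10 uM ATP in 50 mM Tris acetate pH 7.5, 10 mM Mg acetate, 0.01% Tween-20, 0.05% BSA; 6-point qHTS titration about 60 µM downward; luminescence read.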
ELG1 repair inh: blocks ELG1-dependent DNA repair in HEK293T cells; HEK293T ELG1-luciferase reporter, luminescence, 16 h; DNA damage induced by 5-fluorouridine; Potency, µM (highest dose often 46.1 µM), without a hit: at the top dose activity change, negative = inhibition, most hits filed as inhibitors; 2.3% of 330,000 active; further: on the % scale 0 is the no-effect control and ±100 the full control effect; nearly all actives have a fitted effect of over 55% in size
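5-Fluorouridine DNA damage + compound/DMSO, 2,000 cells/well, 16 h, 37 °C/5% CO2. ONE-Glo, 30 min RT, luminescence. Readout = decrease in reporter signal.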
Starred values were filed as active, the others as inactive. The call rests on the fitted dose curve; in most records, active means well fitted curve in the direction sought with a large enough effect; inconclusive means small, poorly fitted or top-dose-only effect, or another doubt; inactive means no such curve, though single readings can be large; an effect the other way counts as inactive or inconclusive. Potency means the concentration at half of the fitted maximal effect.

Cc1ccc(S(=O)(=O)N2CCSC2)cc1C was read as SMN2 splice up -25% and FLuc counter -2%.
COc1ccc(-c2ccc(SCC(=O)Nc3nnc(C)s3)nn2)cc1 was read as ELG1 genotoxic 8%, Rab9 prom act inconclusive, SMN2 splice up inconclusive, NPC1 promoter act 6%, FLuc counter 1.3µM* and ELG1 repair inh inconclusive.
O=C1COc2ccc(S(=O)(=O)N3CCN(c4ccccc4)CC3)cc2N1 was read as ELG1 genotoxic -2%, Rab9 prom act -1%, NPC1 promoter act -2%, FLuc counter 0% and ELG1 repair inh 0%.
For O=c1cc2c(nn1Cc1ccc(Cl)cc1Cl)-c1ccccc1CC2 the results were ELG1 genotoxic -2%, Rab9 prom act -4%, SMN2 splice up -32%, NPC1 promoter act 1%, FLuc counter -1% and ELG1 repair inh -19%.
For COC(=O)c1ccc(NC(=O)c2nc(S(=O)(=O)Cc3cccc(C)c3)ncc2Cl)cc1 the results were ELG1 genotoxic -2%, Rab9 prom act -1%, NPC1 promoter act -30%, FLuc counter -17% and ELG1 repair inh 16µM*.
Screening CCCn1c2ccccc2c2cnn(CC(=O)N(CCCOC(C)C)Cc3ccco3)c(=O)c21 returned FLuc counter -14%.
Screening Cc1cc(C)n(-c2ccc(C(=O)OCC(=O)N3CCN(c4ccccc4)CC3)cc2)n1 returned ELG1 genotoxic -1% and ELG1 repair inh 2%.
`C=CC[C@@H](CC(=O)N(CCO)Cc1ccccc1)C(=O)N[C@H](COC(=O)[C@@H](CC=C)CC(=O)OC(C)(C)C)Cc1c[nH]c2ccccc12` gave ELG1 genotoxic -10% and ELG1 repair inh 18µM*.
For CSc1ncccc1-c1nc2ccccc2[nH]1 the results were ELG1 genotoxic 11%, Rab9 prom act 25%, SMN2 splice up -1%, NPC1 promoter act 19%, FLuc counter 21µM* and ELG1 repair inh inconclusive.
CSc1nc2ccc(NC(=O)c3ccc(Cl)s3)cc2s1 was read as ELG1 genotoxic inconclusive, Rab9 prom act 2.8µM*, NPC1 promoter act 2µM*, FLuc counter 1.9µM* and ELG1 repair inh inconclusive.
`CCOc1cccc(/C=C/C(=O)O)c1` gave ELG1 genotoxic 0%, Rab9 prom act 0%, SMN2 splice up -51%, NPC1 promoter act -1%, FLuc counter -4% and ELG1 repair inh inconclusive.
COc1ccc(OC)c(S(=O)(=O)N2CCN(Cc3nc4ccc(C)cc4o3)CC2)c1 was read as FLuc counter 0%.
O=C(Nc1ccccn1)c1cc2ccccc2o1 was read as ELG1 genotoxic inconclusive, Rab9 prom act 0.56µM*, SMN2 splice up 0.71µM*, NPC1 promoter act inconclusive, FLuc counter 0.3µM* and ELG1 repair inh inconclusive.
Screening CC(=O)Nc1ccc(S(=O)(=O)Oc2ccc(/C=C3\SC(N)=NC3=O)cc2)cc1 returned ELG1 genotoxic 1%, Rab9 prom act -5%, SMN2 splice up -4%, NPC1 promoter act -3%, FLuc counter -2% and ELG1 repair inh 6%.
`CC(=O)Nc1ccc(S(=O)(=O)NCCC(=O)OCC(=O)NNC(=O)c2ccccc2)cc1` gave ELG1 genotoxic 1%, Rab9 prom act -2%, NPC1 promoter act -1%, FLuc counter 3% and ELG1 repair inh 18%.
CN(C(=O)c1cccc(Nc2ccc(-c3ccc4c(c3)OCCO4)nn2)c1)C1CCCCC1 was read as ELG1 genotoxic -21%, Rab9 prom act inconclusive, SMN2 splice up -59%, NPC1 promoter act inconclusive, FLuc counter 0.95µM* and ELG1 repair inh inconclusive.
For CCOC(=O)c1nn(-c2ccc([N+](=O)[O-])cc2)cc1O the results were ELG1 genotoxic 8%, Rab9 prom act -5%, NPC1 promoter act -2%, FLuc counter inconclusive and ELG1 repair inh inconclusive.
`c1coc(CNc2ncnc3sc4c(c23)CCCCC4)c1` gave ELG1 genotoxic 0%, Rab9 prom act 15%, SMN2 splice up 2%, NPC1 promoter act -1%, FLuc counter inconclusive and ELG1 repair inh inconclusive.
For CN(C)S(=O)(=O)c1ccc(C(=O)Nc2cccc(C(=O)N3CCOCC3)c2)cc1 the results were ELG1 genotoxic -3%, Rab9 prom act 1%, NPC1 promoter act 0%, FLuc counter -2% and ELG1 repair inh -11%.
For CC(=O)Nc1ccc(C(=O)CSc2nnnn2C)cc1 the results were ELG1 genotoxic 1%, Rab9 prom act -2%, NPC1 promoter act 0%, FLuc counter -4% and ELG1 repair inh 9%.
Fc1ccc(Nc2ccnc(Nc3ccc(F)cc3)n2)cc1 was read as ELG1 genotoxic inconclusive, Rab9 prom act inconclusive, NPC1 promoter act inconclusive, FLuc counter 8.5µM* and ELG1 repair inh inconclusive.
Screening O=C(Nc1cccc([N+](=O)[O-])c1)NC1CCCCCCC1 returned ELG1 genotoxic -11%, Rab9 prom act 2.5µM*, NPC1 promoter act 2.8µM*, FLuc counter 12µM* and ELG1 repair inh inconclusive.
For CCC(=O)N1c2ccccc2CC1C(=O)NCCc1ccccc1C (stereo not given) the results were FLuc counter -5%.
For Cc1sc(NC(=O)c2ccccc2)c(C#N)c1-c1ccccc1 the results were ELG1 genotoxic inconclusive, Rab9 prom act 1.6µM*, SMN2 splice up 8.9µM*, NPC1 promoter act 2.8µM*, FLuc counter 2.4µM* and ELG1 repair inh inconclusive.
For C/C(=N\NC(=O)C12CCC(C)(C(=O)O1)C2(C)C)c1ccccc1O (stereo not given) the results were ELG1 genotoxic 5%, Rab9 prom act -32%, NPC1 promoter act -4%, FLuc counter -11% and ELG1 repair inh 21µM*.
